High-throughput results: PubChem, several laboratories
ROMK primary – modulators of human ROMK potassium channel. B-score at 10 µM. P48048. AID 1918. Tet-inducible ROMK, thallium flux fluorescence; actives lie on both sides. actives 2% (n = 130,000);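 active means signal ratio slope over the read window, or its plate-corrected B-score, at least 3 SD from the plate mean, either direction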;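 further: B-score of the F/F0 ratio slope over 7 to 12 s after thallium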
Target sequence (P48048 whole entry, looked up): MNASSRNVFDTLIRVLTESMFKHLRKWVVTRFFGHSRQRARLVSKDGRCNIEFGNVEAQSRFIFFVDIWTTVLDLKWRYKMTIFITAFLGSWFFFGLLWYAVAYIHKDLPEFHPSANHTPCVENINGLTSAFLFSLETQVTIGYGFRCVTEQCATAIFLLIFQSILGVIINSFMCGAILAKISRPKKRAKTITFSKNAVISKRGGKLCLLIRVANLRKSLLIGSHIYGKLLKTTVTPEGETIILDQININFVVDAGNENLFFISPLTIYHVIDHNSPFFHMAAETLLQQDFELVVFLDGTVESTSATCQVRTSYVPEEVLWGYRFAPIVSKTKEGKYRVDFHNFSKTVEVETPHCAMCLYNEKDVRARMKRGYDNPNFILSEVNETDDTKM
m-calpain inh – inhibitors of pig calpain II; purified calpain II, fluorogenic peptide substrate, 30 min; inhibition, % at 16 µM; actives 0.37% (n = 220,000); AID 1236;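 active means inhibition above about 50%, limit read from the data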
KCC2 mod – modulates chloride dependent transport by human KCC2. KCC2 cells, thallium flux FluoZin-2 fluorescence. B-score of Tl+ flux slope (higher = more flux/activation; lower = inhibition) at 10 µM. actives 2.2% (n = 190,000);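 active means thallium flux slope and its plate-corrected score both differing from the plate sample mean at a set confidence after two filtering rounds, in either direction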;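 further: slope of fluorescence scaled to starting intensity during 10 to 20 s after thallium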
L major viab – reduces viability of Leishmania major promastigotes | resazurin fluorescence viability | inhibition, % at 10 µM | actives 9% (n = 200,000) | AID 1063; in the data active means inhibition above about 50%;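 further: promastigotes grown with compound for 44 hours at 28 °C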
WT yeast gro inh – growth inhibition of WT yeast, mitochondrial fusion screen; inhibition, % at 10 µM; mitochondrial fusion phenotypic screen, WT strain; actives 2.1% (n = 190,000); in the data active means inhibition above about 58%; tested in S. cerevisiae
* marks the source's active call; other numbers are inactive results; i = inactive; · = no result given. Most compounds without a hit are left out; they make up all but 12% or so of the library.

SMILES	ROMK primary	m-calpain inh	KCC2 mod	L major viab	WT yeast gro inh
Cc1ccccc1NC(=S)N(C)Cc1cn(C)c2ccccc12	-0.27	4	1.1	63*	5
O=C(NCCCN1CCCCC1)c1ccc2c(=O)n(CCc3ccccc3)c(=O)[nH]c2c1	·	-65	0.58	57*	5
CCNC(=O)C(=O)Nc1ccc([N+](=O)[O-])cc1	-0.85	17	0.12	-2	2
CCCCNCCOCCOc1ccc(C)cc1Br	-1.6	-12	-0.67	98*	9
O=C(Nc1cccc(Cl)c1)Nc1nnc(CC2=CCCCC2)s1	·	1	-0.51	-6	2
O=c1c2ccc(Cl)cc2nc(-c2cccc(C(F)(F)F)c2)n1O	1.6	8	·	99*	12
O=C(Nc1cccc2ccccc12)c1nn(C23CC4CC(CC(C4)C2)C3)cc1[N+](=O)[O-]	-0.11	-20	·	81*	11
CCCCCN1C=CC(=C2C(=O)c3ccccc3C2=O)C=C1	·	15	·	12	58*
O=C(O)c1ccc2cccnc2c1O	·	-17	-0.1	·	·
O=C(Nc1nc(=O)[nH]s1)c1ccccc1	0.35	57*	0.51	-4	-27
CCc1ccccc1NC(=S)N(CCN1CCOCC1)C1CCN(C(C)=O)CC1	-0.89	-15	0.18	-5	6
CCOc1ccc(NCc2nnc(SCC(=O)Nc3nc(-c4ccccc4)cs3)n2-c2ccccc2)cc1	0.0064	-6	0.53	95*	6
O=S(Cc1cc(Oc2ccccc2)nc(-c2ccccc2)n1)c1ccccc1 (stereo not given)	·	10	·	12	1
Oc1ccc(N=Cc2ccc(O)c(O)c2)cc1	·	10	-0.25	100*	7
COCCn1c(-c2ccc(-c3ccc([N+](=O)[O-])cc3Br)o2)nc2c1c(=O)[nH]c(=O)n2CC(C)C	-0.33	-149	-0.068	73*	48
COC(=O)c1cc(COC(=O)c2nc3nc(C)cc(C)n3n2)oc1C	0.5	19	0.32	12	1
CCCOc1c(Br)cc(C2C3=C(CCCC3=O)N(C)C3=C2C(=O)CCC3)cc1OC	·	i	-1.1	97*	12
CC1CC2(CCCC2)N(C(=O)c2ccccc2)Cc2ccccc21 (stereo not given)	-0.97	22	0.061	13	72*
O=C(Nc1nc(=O)c2ccccc2s1)c1ccccc1	3*	-23	42*	-8	-1
CCN(CC)c1ccc(S(=O)(=O)Nc2cc(Cl)ccc2Cl)cc1NC(=S)NC(=O)C1CCCC1	0.76	-20	-0.56	56*	18
CCCS(=O)(=O)N1CCC(C(=O)NCCN2CCC(Cc3ccccc3)CC2)CC1	·	15	-0.022	23	4
COc1ccc(-c2cn3c(C)c(C(=O)Nc4cccc(C)n4)sc3n2)cc1	·	-81	-0.72	96*	9
COC(=O)c1ccc(-c2noc(CN3CCCC(CNC(C)=O)C3)n2)cc1 (stereo not given)	0.27	-32	0.35	-7	-10
CCCC(c1nnnn1C(C)(C)C)N1CCN(Cc2ccccc2OC)CC1 (stereo not given)	0.077	-10	-0.51	-2	-4
Cc1cccc(OCCCCCNCCO)c1	-0.0035	·	·	99*	17
SMILES	ROMK primary	m-calpain inh	KCC2 mod	L major viab	WT yeast gro inh
O=C(NCc1cn(-c2ccccc2)nc1-c1ccccc1)c1cc([N+](=O)[O-])cc([N+](=O)[O-])c1	·	4	1.2	100*	0
Oc1nc(Nc2cccc(Cl)c2)sc1/C=C1\C=Nc2ccccc21	·	-34	-0.028	-3	79*
CCCC[C@@H]1CNC(=S)N1CC1CCCCC1	·	17	-0.69	·	·
O=S(=O)(c1ccc(OCC(O)CN2CCC(Cc3ccccc3)CC2)cc1)N1CCOCC1 (stereo not given)	·	11	-0.78	100*	5
CCSc1ncc(/C=N/Nc2ccc(F)cc2)n1C	-0.18	-1	·	69*	53
O=C(CCCn1c(=O)[nH]c2ccccc2c1=O)N1CCN(c2ccccn2)CC1	-0.19	9	0.88	-3	1
c1ccc(N2CCN(c3nc(NCc4ccco4)c4ccccc4n3)CC2)cc1	0.22	-33	·	98*	-8
O=S(=O)(c1ccc(F)cc1)N1CCC(N2CCN(c3ccccc3)CC2)CC1	0.41	·	·	9	·
CC(C)=C1SC(N2CCN(c3cccc(Cl)c3)CC2)=NC1=O	0.45	11	-0.66	68*	6
Cc1[nH]n(C(C)(C)C)c(=O)c1Sc1ccc(Cl)cc1	-0.67	-9	0.067	25	61*
Cc1ccc(C(=O)N2CCn3c(C)ccc3C2C)cc1 (stereo not given)	·	-104	-0.17	16	7
CC(=O)N1CCCc2cc(S(=O)(=O)N(C)CCC#N)ccc21	·	9	-0.6	-5	·
CCc1ccc(OCC(=O)N/N=C(\C)c2ccc(OC(F)F)cc2)cc1	0.32	10	0.85	69*	13
COc1ccc(CNC(=O)c2ccc(C(C)(C)C)cc2)cc1	·	7	·	-3	4
O=C(Nc1nc2ccc(Oc3ccccc3)cc2s1)c1cc([N+](=O)[O-])ccc1N1CCOCC1	·	-15	0.47	-4	7
CCC1CCCCN1C/C=C/c1ccccc1[N+](=O)[O-] (stereo not given)	-0.027	8	·	90*	14
CCOC(=O)c1c(NC(=O)c2ccc(N3C(=O)C4C5C=CC(C5)C4C3=O)cc2)sc2c1CCCC2 (stereo not given)	0.84	-191	·	20	-17
Cc1ccc(CNS(=O)(=O)NCc2ccccc2)cc1	-1.6	3	·	-8	-15
CCCCOc1ncnc2c1[nH]c1ccccc12	·	-72	0.15	57*	1
c1ccc(-c2noc(-c3cccc4ccccc34)n2)cc1	0.15	-3	·	-7	67*
O=C(COC(=O)c1ccc([N+](=O)[O-])o1)Nc1cccc(S(=O)(=O)N2CCCCC2)c1	-0.98	-46	0.051	-9	0
O=C(/C=C/c1ccc(F)cc1)c1cc(Br)ccc1O	·	-2	·	·	·
O=C(COc1nc2ccccc2nc1N1CCOCC1)Nc1ccc(S(=O)(=O)N2CCCC2)cc1	·	5	-0.25	67*	11
NS(=O)(=O)c1ccc(CCNC(=O)C2CCN(S(=O)(=O)c3ccc(Br)s3)CC2)cc1	0.32	-22	0.26	-5	-12
CC(=O)/C(=C\Nc1ccc(OCc2ccccc2)cc1)c1ccccc1	·	22	·	0	33
Cc1cccc(C)c1NC(=O)CSc1nnc(C)n1CC1CCCO1 (stereo not given)	1	-16	0.74	-7	-18
CCCN(CCC)C(=O)Cn1c(=O)c2ccccc2n2c(=S)sc(-c3ccccc3C)c12	·	2	-0.00022	98*	2
Cc1[nH]c(=O)[nH]c(=O)c1CSCC(=O)OCC(=O)c1ccc(Br)cc1	2.5	0	-0.098	-6	3
O=C(CSc1ccc(Cl)cc1)Nc1ccc(N2CCN(c3ccccc3)CC2)c(F)c1	·	8	-0.11	-2	-43
O=S(=O)(c1ccc(NC(=S)N2CCN(c3ccc(O)cc3)CC2)cc1)N1CCOCC1	1.5	-28	0.29	11	-24
